Source: PubChem BioAssay (Tox21)
Results filed as inconclusive are left out. Entries that show only a call come without a potency. Activity calls are given as the source filed them. Calls follow the shape of the dose curve; as a rule, active = well fitted cell-killing curve with a large enough effect in the repeat runs; inconclusive = weak or mixed curves, or effect the other way; inactive = no such curve, though single readings can be large or run the other way.

assay: qHTS assay to identify small molecule agonists of the estrogen receptor alpha (ER-alpha) signaling pathway in the presence of an antagonist - cell viability counter screen (AID 1259386); settings: VM7Luc4E2 viability, CellTiter-Fluor fluorescence, 22 h; series mostly up to 92.4 µM;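 also: cells exposed to compounds for 22 h at 37 °C before the viability read; nearly all actives have a fitted effect of over 30% in size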
Excerpt: National Center for Advancing Translational Sciences [NCATS]
NIH Chemical Genomics Center [NCGC]
U.S. Environmental Protection Agency [EPA]
National Institutes of Environmental Health Sciences [NIEHS]
National Toxicology Program [NTP]
U.S. Food and Drug Administration [FDA]
Estrogen receptor (ER), a member of nuclear hormone receptor plays an important role in development, metabolic homeostasis and reproduction. Two subtypes of ER, ER-alpha and ER-beta, have similar expression patterns with some uniqueness in both types. Endocrine disrupting chemicals (EDCs) and their interactions with steroid hormone receptors like ER causes disruption of normal endocrine function. Therefore, it is important to understand the effect of environmental chemicals in ER signaling pathway. For identifying ER agonists, VM7Luc4E2 cell line has been used in the current assay.
VM7Luc4E2 cell line (provided by Denison MS, University of California) endogenously expresses full-length ER-alpha and is stably transfected with a plasmid containing four estrogen responsive elements (ERE) upstream of a luciferase reporter gene. This current screening for measuring luciferase reporter gene activity using VM7Luc4E2 cells against Tox21 10K library collection is a confirmation study on agonist mode screening in presence of ER-antagonist (ICI-182,780) at 10.0nM final concentration. The cytotoxicity of the compounds was tested in parallel by measuring the cell viability using CellTiter-Fluor assay system (Promega, Madison, WI) in the same wells.
Tox21 Assay Protocol Summary:
VM7Luc4E2 cells were cultured in phenol red free assay medium containing 10% charcoal stripped FBS for 5 days prior to the assay. The cells were dispensed at 4,000 cells in 4uL of assay medium per well into white wall/solid-bottom 1536-well plates (Corning Life Sciences, Corning, NY) using a Multidrop Combi (Thermo Fisher Scientific Inc., Waltham, MA) dispenser. After the assay plates were incubated at 37C and 5% CO2 for 24hr, 1uL of 10.0nM (final concentration) ICI-182,780 or assay buffer was added using two separate tips of Flying Reagent Dispenser (FRD, Aurora Discovery, San Diego, CA). Then 23nL of compounds dissolved in DMSO at 15 concentrations and positive controls or DMSO only was transferred to the assay plates by a Pintool station (Wako, San Diego, CA). The assay plates were incubated at 37C and 5% CO2 for 22hr. After 21hr incubation at 37C, 1uL/well CellTiter-Fluor reagent (Promega Corporation, Madison, WI) was added to each well using FRD and after 1hr incubation at 37C and 5% CO2, the fluorescence signal was measured on ViewLux plate reader (PerkinElmer, Shelton, CT).

| SMILES | Potency |
| --- | --- |
| CCCCCCC(=O)O | inactive |
| Cc1cc(CC(=O)O)n(C)c1C(=O)c1ccc(Cl)cc1 | inactive |
| O=C1O[C@H]([C@H](O)CO)C(O)=C1O | inactive |
| CC(O)CNCC(C)O (stereo not given) | inactive |
| CC(C)(CO)CO | inactive |
| O=c1n(CCCN2CCN(c3cccc(Cl)c3)CC2)nc2ccccn12 | inactive |
| Cc1ccccc1Cl | inactive |
| CCc1cccc(CC)c1N | inactive |
| NC(=O)c1ncn([C@@H]2O[C@H](CO)[C@@H](O)[C@H]2O)n1 | inactive |
| NC(=O)NC(N)=O | inactive |
| CO[Si](CCCNCCN)(OC)OC | inactive |
| OCC(CO)(CO)CO | inactive |
| Cc1ccncc1 | inactive |
| C=C(CC(=O)O)C(=O)O | inactive |
| Cc1ccc(Cl)cc1 | inactive |
| CC(=O)OCc1ccc2c(c1)OCO2 | inactive |
| CC[N+](CC)(CC(=O)Nc1c(C)cccc1C)Cc1ccccc1 | inactive |
| CC(C=O)Cc1ccc(C(C)(C)C)cc1 (stereo not given) | inactive |
| CC(=O)Nc1ccc(CC(=O)O)cc1 | inactive |
| CCc1cccc(O)c1 | inactive |

| SMILES | Potency |
| --- | --- |
| NCCNCCNCCN | inactive |
| CC1=CC(=O)CC(C)(C)C1 | inactive |
| O=[N+]([O-])c1ccccc1C(F)(F)F | inactive |
| C1CCCNCC1 | inactive |
| CN1Cc2c(N)cccc2C(c2ccccc2)C1 (stereo not given) | inactive |
| CC1(C)C(=O)N(Cl)C(=O)N1Cl | inactive |
| Cc1cc(C)cc(O)c1 | inactive |
| CC(CN1c2ccccc2Sc2ccccc21)N(C)C (stereo not given) | inactive |
| N#CCC(=O)O | inactive |
| C=CC(C)(C)C | inactive |
| CCCOCC(C)O (stereo not given) | inactive |
| CC(C)(C)NC[C@H](O)COc1nsnc1N1CCOCC1 | inactive |
| O=C(O)C1=NN(c2ccc(S(=O)(=O)O)cc2)C(=O)C1 | inactive |
| CC/C(C)=N/O | inactive |
| CC(C)=CCC/C(C)=C/C=O | inactive |
| CCCCCCCCO | inactive |
| CCCCCCCC(=O)O | inactive |
| C=C1C[C@]23C[C@@]1(O)CC[C@H]2[C@@]12C=C[C@H](O)[C@@](C)(C(=O)O1)[C@H]2[C@@H]3C(=O)O | inactive |
| COc1cc(NC(=O)CC(C)=O)c(OC)cc1Cl | inactive |
| CN=C(NC#N)NCCSCc1nc[nH]c1C | inactive |
